Measurements: PubChem BioAssay (NCATS)
Inconclusive results are not listed. Entries that show only a call come without a potency. Calls of active or inactive are those of the source. Calls follow the shape of the dose curve; as a rule, active = well fitted inhibition curve with a large enough effect; inconclusive = small, poorly fitted or top-dose-only effect; inactive = flat fitted curve, though single readings scatter.

What was measured:
Experiment in all cases: qHTS profiling for inhibitors of Plasmodium falciparum proliferation (AID 504749); also: nearly all actives have a fitted effect of over 60% in size
Settings in all cases: P. falciparum in erythrocytes, SYBR Green DNA, 72 h; series mostly up to 28.7 µM
CP262 = test system: CP262
How it was run: (§1)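 SYBR Green fluorescence of parasite DNA, read after lysis and overnight dark incubation, measured growth over 72 h in erythrocyte culture at 0.3% parasitemia and 2.5% hematocrit. Data normalised to DMSO and 0.29 uM artemisinin, with plate-drift correction.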

CP266 = test system: CP266
How it was run: as §1

CP269 = test system: CP269
How it was run: as §1

CP286 = test system: CP286
How it was run: as §1

CP291 = test system: CP291
How it was run: as §1

CP315 = test system: CP315
How it was run: as §1

CP325 = test system: CP325
How it was run: as §1

CP329 = test system: CP329
How it was run: as §1

CP335 = test system: CP335
How it was run: as §1

DFO2036 = test system: DFO2036
How it was run: as §1

DIV30 = test system: DIV30
How it was run: as §1

Dd2 = test system: Dd2
How it was run: as §1

FAB9 = test system: FAB9
How it was run: as §1

CP268 = test system: CP268
How it was run: as §1

CP297 = test system: CP297
How it was run: as §1

CP305 = test system: CP305
How it was run: as §1

DIV14 = test system: DIV14
How it was run: as §1

DIV17 = test system: DIV17
How it was run: as §1

CP265 = test system: CP265
How it was run: as §1

ECU = test system: ECU
How it was run: as §1
Potency is read from the fitted curve at half-maximal effect.

SMILES | Potency (CP262) | Potency (CP266) | Potency (CP269) | Potency (CP286) | Potency (CP291) | Potency (CP315) | Potency (CP325) | Potency (CP329) | Potency (CP335) | Potency (DFO2036) | Potency (DIV30) | Potency (Dd2) | Potency (FAB9) | Potency (CP268) | Potency (CP297) | Potency (CP305) | Potency (DIV14) | Potency (DIV17) | Potency (CP265) | Potency (ECU)
CCCCCCCCCCCCCCNCCO | inactive | inactive | inactive | 3.55 µM (active) | inactive | inactive | inactive | inactive | inactive | 17.8 µM (active) | inactive | 10 µM (active) | inactive | – | – | – | – | – | – | –
c1ccc(OCc2ccc(CCCN3CCOCC3)cc2)cc1 | inactive | inactive | inactive | inactive | inactive | inactive | inactive | inactive | inactive | inactive | – | – | inactive | inactive | inactive | inactive | 8.49 µM (active) | 6.75 µM (active) | – | –
C[C@@H]1C[C@H]2[C@@H]3CCC4=CC(=O)C=C[C@]4(C)[C@@]3(F)[C@@H](O)C[C@]2(C)[C@H]1C(=O)CO | inactive | – | inactive | inactive | – | inactive | inactive | inactive | inactive | inactive | – | inactive | inactive | inactive | – | inactive | 13.5 µM (active) | – | inactive | inactive
CCOC(=O)c1cccc(N)c1 | inactive | – | – | inactive | – | – | – | – | inactive | inactive | 12 µM (active) | inactive | inactive | – | 15.1 µM (active) | – | – | – | inactive | inactive
CCCCc1nc(Cl)c(CO)n1Cc1ccc(-c2ccccc2-c2nn[nH]n2)cc1 | inactive | – | – | – | – | – | – | – | – | – | – | – | inactive | inactive | inactive | – | 8.49 µM (active) | – | – | –
Cc1cc(N)c2cc(NC(=O)Nc3ccc4nc(C)cc(N)c4c3)ccc2n1 | 4.78 µM (active) | – | 2.39 µM (active) | 4.47 µM (active) | 4.26 µM (active) | 7.57 µM (active) | – | 1.69 µM (active) | 7.57 µM (active) | 5.62 µM (active) | 6.01 µM (active) | 0.891 µM (active) | 5.01 µM (active) | – | 4.78 µM (active) | 3.79 µM (active) | 13.5 µM (active) | 10.7 µM (active) | 7.08 µM (active) | 10 µM (active)
NC(=O)C(=O)N/N=C/c1ccc([N+](=O)[O-])o1 | inactive | – | – | inactive | – | – | – | 15.1 µM (active) | inactive | inactive | – | inactive | inactive | – | – | – | – | – | inactive | inactive
C=C(CC)C(=O)c1ccc(OCC(=O)O)c(Cl)c1Cl | – | inactive | – | 10 µM (active) | – | – | inactive | – | – | – | – | 11.2 µM (active) | – | – | inactive | – | – | – | inactive | –
Oc1c(I)cc(Cl)c2cccnc12 | – | inactive | inactive | inactive | – | inactive | inactive | inactive | inactive | – | inactive | inactive | inactive | inactive | inactive | inactive | – | inactive | – | inactive
O=C(N/N=C/c1ccccc1O)c1ccncc1 | – | – | – | 5.01 µM (active) | – | – | – | – | 6.01 µM (active) | 7.94 µM (active) | – | 11.2 µM (active) | inactive | – | inactive | – | – | – | – | –
CC(C)(C)CC(C)(C)c1ccc(OCCOCC[N+](C)(C)Cc2ccccc2)cc1 | – | 4.26 µM (active) | 3.79 µM (active) | 2.24 µM (active) | 4.78 µM (active) | 4.78 µM (active) | 4.78 µM (active) | 4.78 µM (active) | 1.51 µM (active) | 3.98 µM (active) | 4.26 µM (active) | 4.47 µM (active) | 5.01 µM (active) | 4.26 µM (active) | 4.26 µM (active) | 4.78 µM (active) | 3.38 µM (active) | 4.78 µM (active) | 4.47 µM (active) | 5.01 µM (active)
Oc1ccc(O)cc1 | – | – | – | – | inactive | – | – | – | 2.39 µM (active) | – | – | – | inactive | inactive | – | – | – | inactive | – | –
CNCCC=C1c2ccccc2CCc2ccccc21 | – | – | – | – | – | inactive | – | – | – | – | – | 8.91 µM (active) | inactive | inactive | – | – | 2.13 µM (active) | 3.79 µM (active) | 7.94 µM (active) | –
c1ccc(CNCCNCc2ccccc2)cc1 | inactive | – | – | – | – | inactive | – | inactive | – | – | – | 11.2 µM (active) | inactive | – | 12 µM (active) | – | 3.79 µM (active) | 6.01 µM (active) | – | 11.2 µM (active)
c1ccc(-c2ccc(C(c3ccccc3)n3ccnc3)cc2)cc1 (stereo not given) | inactive | – | – | – | – | 16.9 µM (active) | – | – | – | – | 12 µM (active) | 7.94 µM (active) | – | – | 6.75 µM (active) | – | 9.53 µM (active) | 10.7 µM (active) | – | 3.55 µM (active)
